From PubChem BioAssay AID1159580 (chemical genetic matrix, 2015)
The whole screen tested about 5,500 compounds, of which about 2,000 (36%) were called active. Roughly 18% stayed inconclusive and do not appear here. Rule as the data show it: active = normalized growth mostly below about 0.91 (no sharp cut-off); inconclusive = no clear call, values can overlap the other calls; inactive = mostly above about 0.92. The list shows a part of the results.

Test: chemical genetic growth profiling, strain panel (AID 1159580);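 also: tested at 20 µM; growth read once vehicle control cultures reached saturation at 30 °C; 1 = growth at the plate median or of vehicle wells; lower values mean less growth of the strain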
Details: growth OD

Measured: normalized growth

NC(Cn1ccc(=O)c(O)c1)C(=O)O (configuration not stated)
inactive: S. cerevisiae deletion strains, locus YJR075W, strain HOC1, active compounds read low 1.01 | S. cerevisiae deletion strains, locus YKL009W, strain mrt4, active compounds read low 1.01 | S. cerevisiae deletion strains, locus YKL068W, active compounds read low 0.993 | S. cerevisiae deletion strains, locus YKL085W, strain MDH1 (second series), active compounds read low 0.993 | S. cerevisiae deletion strains, locus YKL085W, strain MDH1, active compounds read low 0.993 | S. cerevisiae deletion strains, locus YKL160W, strain elf1, active compounds read low 1.04 | S. cerevisiae deletion strains, locus YKL190W, strain CNB1, active compounds read low 1.01 | S. cerevisiae deletion strains, locus YKR001C, strain vps1, active compounds read low 0.991 | S. cerevisiae deletion strains, locus YKR026C, strain gcn3, active compounds read low 1.03 | S. cerevisiae deletion strains, locus YKR091W, strain srl3, active compounds read low 1.01 | S. cerevisiae deletion strains, locus YLL001W, strain dnm1, active compounds read low 0.981 | S. cerevisiae deletion strains, locus YLL026W, active compounds read low 1.01 | S. cerevisiae deletion strains, locus YLL041C, strain sdh2, active compounds read low 1.01 | S. cerevisiae deletion strains, locus YLR027C, strain aat2, active compounds read low 1.01 | S. cerevisiae deletion strains, locus YLR039C, strain RIC1, active compounds read low 1.04 | S. cerevisiae deletion strains, locus YLR058C, strain SHM2, active compounds read low 1.01 | S. cerevisiae deletion strains, locus YLR102C, strain apc9, active compounds read low 0.988 | S. cerevisiae deletion strains, locus YLR113W, strain HOG1, active compounds read low 1.03 | S. cerevisiae deletion strains, locus YLR221C, strain rsa3, active compounds read low 1 | S. cerevisiae deletion strains, locus YLR258W, strain gsy2, active compounds read low 1.03 | S. cerevisiae deletion strains, locus YLR262C, strain YPT6 (second series), active compounds read low 0.977 | S. cerevisiae deletion strains, locus YLR262C, strain YPT6, active compounds read low 1.03 | S. cerevisiae deletion strains, locus YLR268W, strain sec22, active compounds read low 0.962 | S. cerevisiae deletion strains, locus YLR320W, strain mms22, active compounds read low 0.981 | S. cerevisiae deletion strains, locus YLR330W, strain CHS5, active compounds read low 1.01 | S. cerevisiae deletion strains, locus YLR342W, strain FKS1 (second series), active compounds read low 1.06 | S. cerevisiae deletion strains, locus YLR342W, strain FKS1, active compounds read low 1.03 | S. cerevisiae deletion strains, locus YLR357W, strain rsc2, active compounds read low 0.986 | S. cerevisiae deletion strains, locus YLR370C, strain arc18, active compounds read low 1.03 | S. cerevisiae deletion strains, locus YLR371W, strain rom2, active compounds read low 0.995 | S. cerevisiae deletion strains, locus YLR384C, strain iki3, active compounds read low 1.03 | S. cerevisiae deletion strains, locus YLR418C, strain cdc73, active compounds read low 0.994 | S. cerevisiae deletion strains, locus YML016C, strain PPZ1, active compounds read low 1.02 | S. cerevisiae deletion strains, locus YML032C, strain rad52, active compounds read low 0.965 | S. cerevisiae deletion strains, locus YML120C, strain ndi1, active compounds read low 1.01 | S. cerevisiae deletion strains, locus YML124C, strain tub3, active compounds read low 0.995 | S. cerevisiae deletion strains, locus YMR058W, strain fet3, active compounds read low 1.01 | S. cerevisiae deletion strains, locus YMR078C, strain ctf18, active compounds read low 0.982 | S. cerevisiae deletion strains, locus YMR125W, strain sto1, active compounds read low 1.04 | S. cerevisiae deletion strains, locus YMR129W, active compounds read low 1.01 | S. cerevisiae deletion strains, locus YMR205C, strain PFK2, active compounds read low 1.01 | S. cerevisiae deletion strains, locus YMR223W, strain ubp8, active compounds read low 1.01 | S. cerevisiae deletion strains, locus YMR231W, strain pep5, active compounds read low 1.02 | S. cerevisiae deletion strains, locus YMR263W, strain SAP30, active compounds read low 1.01 | S. cerevisiae deletion strains, locus YMR307W, strain GAS1, active compounds read low 1.02 | S. cerevisiae deletion strains, locus YNL067W, strain RPL9B, active compounds read low 1.01 | S. cerevisiae deletion strains, locus YNL071W, strain lat1, active compounds read low 1.02 | S. cerevisiae deletion strains, locus YNL128W, strain TEP1, active compounds read low 1.01 | S. cerevisiae deletion strains, locus YNL153C, strain GIM3, active compounds read low 1.01 | S. cerevisiae deletion strains, locus YNL183C, strain NPR1, active compounds read low 0.974 | S. cerevisiae deletion strains, locus YNL209W, strain ssb2, active compounds read low 1.03 | S. cerevisiae deletion strains, locus YNL233W, strain BNI4, active compounds read low 1.02 | S. cerevisiae deletion strains, locus YNL248C, strain rpa49, active compounds read low 1.04 | S. cerevisiae deletion strains, locus YNL250W, strain rad50, active compounds read low 0.978 | S. cerevisiae deletion strains, locus YNL271C, strain bni1, active compounds read low 0.984 | S. cerevisiae deletion strains, locus YNL298W, strain CLA4, active compounds read low 0.987 | S. cerevisiae deletion strains, locus YNL307C, strain MCK1, active compounds read low 0.997 | S. cerevisiae deletion strains, locus YNL322C, strain KRE1 (second series), active compounds read low 1.02 | S. cerevisiae deletion strains, locus YNL322C, strain KRE1, active compounds read low 1.01 | S. cerevisiae deletion strains, locus YNR049C, strain mso1, active compounds read low 1.02 | S. cerevisiae deletion strains, locus YNR052C, strain pop2, active compounds read low 0.992 | S. cerevisiae deletion strains, locus YOL006C, strain TOP1, active compounds read low 1.01 | S. cerevisiae deletion strains, locus YOL012C, strain htz1 0.622 | S. cerevisiae deletion strains, locus YOL147C, strain pex11, active compounds read low 0.985 | S. cerevisiae deletion strains, locus YOR001W, strain rrp6, active compounds read low 0.969 | S. cerevisiae deletion strains, locus YOR061W, strain CKA2, active compounds read low 1.03 | S. cerevisiae deletion strains, locus YOR069W, strain VPS5, active compounds read low 1.01 | S. cerevisiae deletion strains, locus YOR070C, strain gyp1, active compounds read low 1.03 | S. cerevisiae deletion strains, locus YOR080W, strain dia2, active compounds read low 1.01 | S. cerevisiae deletion strains, locus YOR083W, strain WHI5, active compounds read low 0.982 | S. cerevisiae deletion strains, locus YOR106W, strain vam3, active compounds read low 1.02 | S. cerevisiae deletion strains, locus YOR136W, strain idh2, active compounds read low 0.996 | S. cerevisiae deletion strains, locus YOR144C, strain elg1, active compounds read low 0.985 | S. cerevisiae deletion strains, locus YOR184W, strain ser1, active compounds read low 0.99 | S. cerevisiae deletion strains, locus YOR231W, strain MKK1, active compounds read low 1.02 | S. cerevisiae deletion strains, locus YOR265W, strain rbl2, active compounds read low 1.02 | S. cerevisiae deletion strains, locus YOR270C, strain vph1, active compounds read low 1.07 | S. cerevisiae deletion strains, locus YOR290C, strain snf2, active compounds read low 1.04 | S. cerevisiae deletion strains, locus YOR316C, strain cot1, active compounds read low 0.988 | S. cerevisiae deletion strains, locus YPL051W, strain arl3, active compounds read low 1.03 | S. cerevisiae deletion strains, locus YPL055C, strain LGE1, active compounds read low 1.05 | S. cerevisiae deletion strains, locus YPL078C, strain atp4, active compounds read low 1.05 | S. cerevisiae deletion strains, locus YPL106C, strain sse1, active compounds read low 1.02 | S. cerevisiae deletion strains, locus YPL240C, strain hsp82, active compounds read low 1.01 | S. cerevisiae deletion strains, locus YPL241C, strain CIN2, active compounds read low 1.01 | S. cerevisiae deletion strains, locus YPL256C, strain CLN2, active compounds read low 1.03 | S. cerevisiae deletion strains, locus YPR119W, strain clb2, active compounds read low 0.988 | S. cerevisiae deletion strains, locus YPR141C, strain kar3, active compounds read low 0.993 | S. cerevisiae deletion strains, locus YPR163C, strain tif3, active compounds read low 0.987 | S. cerevisiae deletion strains, locus YPR167C, strain met16, active compounds read low 0.99 | S. cerevisiae deletion strains, strain wtn01, active compounds read low 0.991 | S. cerevisiae strains, strain wild type, active compounds read low 1.03
